Test results reported in PubChem BioAssay AID588855 (National Center for Advancing Translational Sciences (NCATS), 2011).
Among all 410,000 compounds or so, about 5,000 (1.2%) were called active. Not shown: some 13% with an inconclusive outcome. The sample holds actives, similar compounds and a random draw of the others, so the mix is not that of the screen. The call rests on the fitted dose curve; in most records, active means well fitted inhibition curve with a large enough effect; inconclusive means small, poorly fitted or top-dose-only effect; inactive means no such curve, though single readings can be large or run the other way.

assay: qHTS for Inhibitors of TGF-b; conditions: HepG2 CAGA-GFP TGF-b/SMAD3 reporter, GFP fluorescence, 18 h, TGF-beta stimulated, 500 pg/mL final; series mostly up to 46.1 µM; activity, negative = inhibition: at the top concentration; further: nearly all actives have a fitted effect of over 65% in size
Method in brief: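 HEPG2 CAGA-GFP reporter cells (1000/well, DMEM with 1% FBS) received compounds, then recombinant TGF-beta at 500 pg/mL final for 18 hours at 37 degrees C. Per-cell GFP summed per well was normalised to unstimulated and stimulated DMSO controls before curve fitting.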
On the % scale 0 is the no-effect control and ±100 the full control effect; potency means the concentration at half of the fitted maximal effect.

Structure (SMILES)	activity, negative = inhibition	Potency
COc1cccc(CN2CCC(C(=O)NC(c3ccc4c(c3)OCO4)c3ccccn3)CC2)c1 (stereo unspecified)	-6.59% (inactive)	
Cc1ccc(CCNC(=O)c2nnc(Cc3cccc(F)c3)o2)cc1	-9.99% (inactive)	
COc1ccccc1NC(=O)CC(NCCN(C)C)C(=O)O (stereo unspecified)	15.1% (inactive)	
CCc1ccc(-n2nc(C)c3c(C)cc(=O)n(CC(=O)Nc4ccc(F)cc4C)c32)cc1	-2.8% (inactive)	
Cc1cc(C)cc(NC(=S)NCCc2c[nH]c3ccccc23)c1	-25.4% (inactive)	
NC1=NC[C@@H](Cc2ccc(O)cc2)N1CC1CCCCC1	-30.5% (inactive)	
Cc1ccc(NC(=O)NNC(=O)c2sccc2-n2cccc2)cc1	19.4% (inactive)	
CCOc1ccccc1NC(=O)CCn1cnnn1	7.48% (inactive)	
COc1ccc(CS(=O)/C(Cl)=C(/Cl)C(=O)Nc2ccc(OC)nc2)cc1 (stereo unspecified)		3.16 µM (active)
O=C(Nc1ccc(Cl)cc1)Nc1nnc(/C=C/c2ccccc2)s1		7.08 µM (active)
COc1ccc(CCC(=O)NCc2ccc3c(c2)CCN3C(=O)c2ccc(F)cc2)cc1	13.9% (inactive)	
COc1ccccc1CNS(=O)(=O)c1ccc2c(c1)NC(=O)CS2	-3.83% (inactive)	
CCC(=O)Nc1ccc(C)cc1-c1nc2ccccc2n(Cc2ccccc2)c1=O	-5.27% (inactive)	
Cc1c(CNC(C)c2ccccc2)c(C(=O)O)c(C)n1Cc1c(F)cccc1Cl (stereo unspecified)	1.13% (inactive)	
NC1=CC(=O)C(=O)c2cccnc21		7.94 µM (active)
Cc1ccccc1C(=O)Nc1cc(C)c(O)c(-c2nc3ccccc3o2)c1	-8.84% (inactive)	
COC(=O)c1c(NC(=O)CCCOc2ccccc2)sc2c1CCC(C)C2 (stereo unspecified)	14.7% (inactive)	
O=C(CCS(=O)(=O)c1ccccc1)Nc1nc2c(s1)CCCC2	-22.5% (inactive)	
Cc1ccccc1S(=O)(=O)N1[C@@H](c2cccc(Cl)c2)C(C(=O)OC(C)(C)C)=CC[C@H]1c1ccc(Cl)cc1	-4.34% (inactive)	
COc1ccc(CCNC(=O)Cn2c(=O)n(-c3ccccc3)c(=O)c3c(C)c(C)sc32)cc1OC	-1.27% (inactive)	
CN(Cc1ccccc1)C(=O)CCS(=O)(=O)c1cc(Br)cc2c1N(C(=O)C1CC1)CC2	0% (inactive)	
CCOc1c2ccc(C(=O)NCc3ccc4c(c3)OCO4)cc2nn1C	-8.29% (inactive)	
CC(C)OCCCn1c(SCC(=O)c2ccccc2)nc2c(sc3ccccc32)c1=O	-15.3% (inactive)	
O=C(OCC(=O)N1CCN(C(=O)c2ccco2)CC1)c1c(Cl)cccc1Cl	-17.9% (inactive)	
O=S(=O)(c1cccc(C(F)(F)F)c1)N1CCN(c2nc(-c3cccs3)nc3ccccc23)CC1	1.02% (inactive)	
CNC(=O)C[C@H]1C(=O)N(c2ccc(OC)cc2)C[C@@H]1Cc1ccccc1	-0.75% (inactive)	

Structure (SMILES)	activity, negative = inhibition	Potency
Cc1ccc(S(=O)(=O)/N=S(\C)C(C)C)cc1 (stereo unspecified)	26% (inactive)	
COCCNC(=O)CSc1c(C)cnc2c1c(=O)n(C)c(=O)n2C	17.4% (inactive)	
Cc1cn(C)c(CC(=O)NCc2ccc(Cl)cc2)c1C(=O)O	10.5% (inactive)	
Cc1ccc2sc(N(CCN(C)C)C(=O)/C=C/c3cccs3)nc2c1C	-2.22% (inactive)	
CCN(CC)S(=O)(=O)c1ccc(N2CCOCC2)c(NC(=O)c2ccc(=O)n(C)n2)c1	2.21% (inactive)	
COC(=O)c1nc(NC(=O)c2ccc(C(C)(C)C)cc2)n[nH]1	-3.02% (inactive)	
CCOc1cccc2sc(N3CCN(C(=O)C4CC4)CC3)nc12	0.888% (inactive)	
COc1ccc(-c2cn3c(C)c(C(=O)Nc4cc(C)cc(C)c4)sc3n2)cc1	0.33% (inactive)	
COc1ccc(CCNC(=O)CN(c2ccccc2)S(C)(=O)=O)cc1OC	-11.8% (inactive)	
CCc1cccc(NC(=O)CSc2nccn2C)c1	-2.18% (inactive)	
O=C(C1CCCN(S(=O)(=O)c2cccc3nonc23)C1)N1CCN(c2ccccc2F)CC1 (stereo unspecified)	-8.65% (inactive)	
COc1ccc(CCNC(=O)CCc2c(C)nc3c(c(C)nn3-c3ccc(C)c(C)c3)c2C)c(OC)c1OC	1.19% (inactive)	
CCCCOc1ccc(CN2C(=O)C(=O)c3cc(Br)cc(C)c32)cc1OC		10 µM (active)
COc1ccc(NC(=O)CSc2nc3ncccc3[nH]2)c(OC)c1	11.2% (inactive)	
Cc1c(-c2cccc(NC(=O)C(C)(C)C)c2)nc2ncccn12	-12.9% (inactive)	
COc1ccc(C(=O)NCC(=O)N/N=C/c2ccc([N+](=O)[O-])s2)cc1OC		11.2 µM (active)
CCOC(=O)c1ccc(NC(=O)c2nc(SCc3ccc(F)cc3)ncc2Cl)cc1	-12.1% (inactive)	
Cc1ccc(-c2nc3cccc(C)n3c2Nc2ccc3c(c2)OCCO3)cc1	8.92% (inactive)	
Cc1cccc(N2CCN(C(=O)c3oc(=O)c4ccccc4c3-c3ccccc3)CC2)c1C	0% (inactive)	
CCOC(=O)c1ccc(NC(=O)Cn2c(=O)n(-c3ccc(C)cc3)c(=O)c3c2cnn3C)cc1	-13.3% (inactive)	
CCCn1c2ccccc2c2cnn(CC(=O)NCCCOC(C)C)c(=O)c21	-16.6% (inactive)	
Cc1cc(NC(=O)CC(C)C)cc(-c2nc3ncccc3o2)c1O	15.4% (inactive)	
Cc1ccc(-c2nc(=N)sn2Cc2ccccc2)cc1	4.17% (inactive)	
Cc1nc(/N=C(\N)NC(=O)NC2CCCCC2)nc2ccccc12		12.6 µM (active)
CCOc1cccc(NC(=O)c2ccc(F)c(S(=O)(=O)N(CC)c3cccc(C)c3)c2)c1	-2.74% (inactive)	
CCOc1ccccc1NC(=O)Cn1c(=O)n(Cc2ccccc2)c(=O)c2c(C)c(C(=O)N(C)C)sc21	-4.55% (inactive)	

Structure (SMILES)	activity, negative = inhibition	Potency
COc1cncc(-c2cnc3sc(NCCc4ccccn4)nn23)c1		7.94 µM (active)
Cc1cccc(C)c1NC(=O)N1CC(C)OC(C)C1 (stereo unspecified)	0% (inactive)	
CCOC(=O)c1c(C)oc2ccc(N(C(=O)c3ccncc3)S(=O)(=O)c3ccc(CC)cc3)cc12		12.6 µM (active)
Cn1c(NCc2cccnc2)nc2cc(-c3ccc(F)cc3)sc2c1=O	17.1% (inactive)	
Cn1nnc2c(N3CCN(c4ccccc4)CC3)ncnc21	58.9% (inactive)	
O=C(CCC(=O)c1ccccc1)NCc1cccc(C(F)(F)F)c1	-3.04% (inactive)	
CC(C)OCC(O)CN1CCN(C(c2ccccc2)c2ccccc2)CC1 (stereo unspecified)	3.7% (inactive)	
CCOc1cc(/C=C(\C#N)C(=O)Nc2ccccc2C)ccc1OCc1cc(=O)n2nc(CC)sc2n1	-28.7% (inactive)	
O=C(O)c1ccc2c(c1)N(Cc1ccc(F)cc1)C(=O)c1ccccc1S2=O (stereo unspecified)	-28.9% (inactive)	
CCOc1ccccc1C(=O)Nc1ccc(S(=O)(=O)N2CCCCC2c2cccnc2)cc1 (stereo unspecified)	7.36% (inactive)	
CCc1ccc(S(=O)(=O)Nc2cc3c(C(=O)OCc4ccccc4)c(C)oc3c3ccccc23)cc1	-10.1% (inactive)	
Cc1ccc([N+](=O)[O-])cc1S(=O)(=O)N1CCCN(C)CC1	-1.45% (inactive)	
CCN(CC)c1ccc(NC(=O)Cn2nc3c(cc2=O)CCCC3)c(C)c1	0.157% (inactive)	
CCn1c(=O)c2cc(C(=O)Nc3cccc(C(C)=O)c3)sc2c2ccccc21	36.2% (inactive)	
C[C@@H](CN1CCC[C@H]1CN1C(N)=NC[C@@H]1Cc1ccccc1)N1C[C@@H](Cc2ccccc2)N(CCCC2CCCC2)C1=N	4.53% (inactive)	
O=C1/C(=C/c2cccs2)SC(=S)N1C1CCS(=O)(=O)C1 (stereo unspecified)		15.8 µM (active)
O=S(=O)(NCc1ccccc1Br)c1ccccc1Br	-10.9% (inactive)	
Cc1cccc(NC(=O)c2nc(S(=O)(=O)Cc3ccccc3)ncc2Cl)c1		3.98 µM (active)
CCN(CC)CCNC(=O)c1cc2c(=O)oc3ccc(C)cc3c2s1	-1.4% (inactive)	
CCOC(=O)CN1CCC(c2ccccc2)CC1	-5.44% (inactive)	
CCNS(=O)(=O)c1ccc(NC(=O)c2cncc(Br)c2)cc1	-4.93% (inactive)	
CC1(C)CC(=O)C=C(NCCCNC2CCCCC2)C1	-17.7% (inactive)	
Cc1csc(NCC(=O)c2c[nH]c3ccccc23)n1	-1.4% (inactive)	
CCCNC(=O)c1ccc(Cn2c(SCC(N)=O)nc3ccccc3c2=O)cc1	6.6% (inactive)	
CCOC(=O)c1c(NC(=O)c2ccc(S(=O)(=O)N3CCCC(C)C3)cc2)sc2c1CCN(C(C)C)C2 (stereo unspecified)	-0.37% (inactive)	
COc1ccc(NC(=O)C(=O)NCc2ccco2)cc1	4.07% (inactive)	

Structure (SMILES)	activity, negative = inhibition	Potency
O=C(Cc1coc2ccc3ccccc3c12)NCc1cccs1	-13% (inactive)	
CC(C)Cn1c(N)c(C(=O)NCc2cccs2)c2nc3ccccc3nc21		15.8 µM (active)
COc1ccc(Cn2c(=O)c3oc4ccccc4c3n(CC(=O)Nc3ccc(F)cc3F)c2=O)cc1	0.208% (inactive)	
CCOC(=O)c1c(C)[nH]c(CCC(=O)NCCCN2CCN(c3cc(C)ccc3C)CC2)c1C	-20.3% (inactive)	
O=C(Cc1cccs1)NCc1cccc(C(F)(F)F)c1	32.4% (inactive)	
CCOC(=O)CNC(=O)/C(=C\c1ccc(F)cc1)NC(=O)c1ccccc1	5.26% (inactive)	
O=C(Nc1nnc(S(=O)(=O)N2CCCCCC2)s1)c1cccc(Br)c1		10 µM (active)
Brc1cccc(-c2nnn3c2nc(NC2CCCCC2)c2ccccc23)c1	-8.48% (inactive)	
CCCC12CN3CC(CCC)(CN(C1)C3c1c[nH]c3ccc(OC)cc13)C2=O (stereo unspecified)	3.08% (inactive)	
COc1ccccc1N1CCN(/N=C\C(Br)=C\c2ccccc2)CC1	-15.2% (inactive)	
COc1ccccc1-c1cc2nc(C)c(CCC(=O)O)c(C)n2n1	25.9% (inactive)	
CC1=C(c2ccc(Cl)cc2)S(=O)(=O)N=C1N1CCN(c2cc(C)ccc2C)CC1	26.8% (inactive)	
COc1ccc(C2(O)C(=O)Nc3ccccc32)cc1 (stereo unspecified)	-0.596% (inactive)	
CCc1ccc(NC(=O)c2cc(S(=O)(=O)N3CCCC(C)C3)cn2C)cc1 (stereo unspecified)	-6.75% (inactive)	
Clc1cccc[n+]1CCCC[n+]1ccccc1Cl	-4.74% (inactive)	
Cc1ccc(S(=O)(=O)n2nc(-c3ccc(Cl)cc3)nc2NCc2ccccc2)cc1	-0.47% (inactive)	
COc1cccc(NC(=O)C(Sc2nnnn2C)c2ccccc2)c1 (stereo unspecified)	-1.18% (inactive)	
C/C(=N\NC(=O)Cc1ccc(Cl)cc1)c1ccccn1		3.98 µM (active)
COc1cccc(N=C2SC(C(=O)Nc3cccc(Cl)c3)CC(=O)N2C)c1 (stereo unspecified)		10 µM (active)
CC(=O)Nc1ccc(C=Cc2ccc([N+](=O)[O-])cc2)cc1	-0.331% (inactive)	
Cc1nc(N2CCOCC2)c2c(C(=O)NCc3cccc(Cl)c3)c(C)oc2n1	-6.9% (inactive)	
Cc1onc(-c2ccc(F)cc2F)c1C(=O)Nc1cccc(C(F)(F)F)c1		12.6 µM (active)
Cc1ccc(C)c(NC(CC(=O)c2ccccc2)C(=O)OCC(=O)c2cccs2)c1 (stereo unspecified)	-23.2% (inactive)	
